Hit rate of the full screen: of about 360,000 compounds, about 1,500 (0.42%) were called active. Shown is part of a subset that was picked to be rich in actives. Unmarked numbers belong to inactive results. Rule as the data show it: active = inhibition above about 8.5%; inactive = the rest.

The subject of the test is HIV-1 gp120 / PG9 antibody interaction. Put plainly: small molecules engaging PG9 antibody – biochemical, TR-FRET, primary screen (AID 624416). As to conditions: TR-FRET gp120-PG9 antibody binding; at 6.7 µM; active compounds read high.
For `COc1ccc(CCNC(=O)CSc2nc(-c3ccc(OC)c(OC)c3)ccc2C#N)cc1`, the inhibition was 16% (active).

On to `CCC(C)C(=O)Nc1cc([N+](=O)[O-])ccc1Cl` (stereo not drawn), for which the inhibition was -4.15%.

As to `COc1cc(OC)cc(C(=O)NCCSCc2ccc(Cl)cc2)c1`, the inhibition is -1.65%.

Consider `CC1(C)Cc2ccccc2/C(=C/C(=O)c2ccccc2)N1`, for which the inhibition is 0.12%.

As to `O=C(N=C1SC2CS(=O)(=O)CC2N1Cc1ccccc1)c1ccccc1` (stereo not drawn), the inhibition was 34% (active).

Consider `COC(=O)C1=C(C)N(Cc2ccc(F)cc2)C(=S)NC1c1cccc(Cl)c1` (stereo not drawn), for which the inhibition is -0.02%.

As to `COc1ccc(CCNC(=O)C2CCN(c3nn4c(=O)cc(C)nc4s3)CC2)cc1OC`, the inhibition was 2.38%.

For `CCN1C(=O)N[C@@H]2C[C@H](C(=O)N3CCCC3)[C@H](C)[C@H](c3ccccc3)C[C@@H]21`, the inhibition is -1.63%.

For `COCCCNc1nc2c(-c3cccc(C(F)(F)F)c3)nnn2c2ccccc12`, the inhibition was 0.39%.

Regarding `S=c1[nH]c2ccccc2c2ccccc12`, the inhibition was 41.9% (active).

On to `Nc1nc2c(ncn2[C@@H]2O[C@H](C(=O)N[C@H](Cc3ccccc3)C(=O)NCC3CCCCC3)[C@@H](O)[C@H]2O)c(=O)[nH]1`, for which the inhibition was -1.03%.

For `CCCn1c(N)c(C(=O)CSc2nc3ccccc3c(=O)n2-c2ccc(OC)cc2)c(=O)[nH]c1=O`, the inhibition is -1.09%.

Consider `Nc1[nH]c(C(=O)c2ccccc2)c(-c2ccc(Cl)cc2Cl)c1C(=O)c1ccccc1`, for which the inhibition is 0.83%.

In the case of `Cc1cccc(Nc2nc3c(S(=O)(=O)c4ccccc4)nnn3c3ccccc23)c1C`, the inhibition is 16.5% (active).

Regarding `COCCCN1C(=O)C(=O)/C(=C(/O)c2ccc3c(c2)CC(C)O3)C1c1cccnc1` (stereo not drawn), the inhibition was 3.22%.

`CC(C)CNc1cccc2c1S(=O)(=O)N[C@H](CC(C)C)CO2`: the inhibition was -0.01%.

On to `O=C(Nc1ccccc1F)c1ccccc1-c1ccccc1`, for which the inhibition is -1.32%.

`C[C@H]1CN([C@@H](C)CO)C(=O)CCCn2nncc2CO[C@@H]1CN(C)C(=O)Nc1ccc(N2CCN(C)CC2)cc1`: the inhibition is -0.47%.

Take `Cn1c(=S)sc2ccc3ccccc3c21`: the inhibition was 14.2% (active).

Regarding `Cc1cc(Br)ccc1NC(=O)c1sc2ncn(CC(=O)N3CCN(c4ccccn4)CC3)c(=O)c2c1C`, the inhibition is 11.3% (active).

For `CC[C@H](C)[C@H]1CNC(=O)C(=O)N1CC1CCN(CCc2ccc(OC)c(OC)c2)CC1`, the inhibition was -1.11%.

Take `CCOc1cc(C2C(C(=O)OC)=CN(C3CCCC3)C=C2C(=O)OC)cc(Br)c1O`: the inhibition was 62.6% (active).

As for `COc1ccc(CCNC(=O)CSc2nc(C)nc3c2oc2ccccc23)cc1OC`, the inhibition is -0.52%.

In the case of `CCOc1cc(C2C(C(=O)c3ccco3)=C(O)C(=O)N2Cc2ccccc2)ccc1O` (stereo not drawn), the inhibition was 0.36%.

Consider `COc1ccc(SSc2ccc(OC)cc2C(=O)O)c(C(=O)O)c1`, for which the inhibition was -0.62%.

Turning to `O=C(Nc1cccc(S(=O)(=O)Nc2ccc(Cl)cc2)c1)c1ccc2c(c1)OCCO2`, the inhibition was 9.35% (active).

Consider `CSc1ncccc1C(=O)NCc1ccccc1Cl`, for which the inhibition was -1.41%.

With `COC(=O)[C@]1(Cc2ccccc2)NC=C(C(=O)c2ccccc2)[C@@H]1c1cccc(OC)c1`, the inhibition is -1.25%.

As to `CCc1ccc(C2=CC(=O)CC(C)(C)C2=O)cc1`, the inhibition is -0.98%.

For `COC(=O)[C@]12C[C@H](CC(=O)NCc3ccc(OC)c(OC)c3)C(=O)N(Cc3ccccc3)C1=C[C@H](C(C)C)O[C@@H]2C1CC1`, the inhibition was -0.45%.

For the compound `COc1cccc(-c2ccc(C#N)c(SCC(=O)NCCc3ccc(Cl)cc3)n2)c1`, the inhibition was 14.1% (active).

Consider `COc1cccc(NS(=O)(=O)c2ccc3[nH]cc(C(=O)NCCCOC(C)C)c(=O)c3c2)c1`, for which the inhibition is 10.3% (active).

`COc1ccc(CNC(=O)c2cc(C(=O)C3CC3)c[nH]2)cc1`: the inhibition is -0.91%.

On to `N#Cc1c(-c2cccs2)nc(SCC(=O)c2ccc(Br)cc2)[nH]c1=O`, for which the inhibition was 23.5% (active).

On to `Nc1ccn([C@@H]2O[C@H](C(=O)N[C@H]3CCCCNC3=O)[C@@H](O)[C@H]2O)c(=O)n1`, for which the inhibition was -0.25%.

With `CCc1c(-c2ccccc2)nc(N)c(C#N)c1-c1cccs1`, the inhibition was -2.39%.

As to `CCc1cccc(NC(=O)C2CCCN(S(=O)(=O)c3ccc4[nH]c(=O)ccc4c3)C2)c1` (stereo not drawn), the inhibition was 0.8%.

Consider `Cc1noc(C)c1NC(=O)Nc1ccc2c(c1)C(=O)N([C@H](C)CO)C[C@H](C)[C@H](CN(C)Cc1ccncc1)OCCCC[C@@H](C)O2`, for which the inhibition is 0.19%.

As to `O=C(C(=O)N1CCC(CNS(=O)(=O)Cc2ccccc2)CC1)c1cc2ccccc2o1`, the inhibition was 0.63%.

For the compound `COc1ccc(-n2nc3c(c2NC(=O)c2ccc(N4C(=O)CCC4=O)cc2)CSC3)cc1`, the inhibition is 0.18%.

Regarding `O=C(NCc1ccccc1)[C@H]1CCCN1C(=O)[C@H]1CCCN1C(=O)c1cc(F)cc(F)c1`, the inhibition is -2.57%.

`CCc1ccc(NC(=O)CSc2nnc(-c3cnccn3)n2Cc2ccco2)cc1`: the inhibition is 14.2% (active).

Regarding `O=C(NCc1ccccc1)[C@@H]1CCCN1C(=O)[C@@H](NS(=O)(=O)c1ccc(F)cc1F)C1CCCCC1`, the inhibition was -0.43%.

Take `COc1ccc(-c2ccc3c(n2)CCCN3S(=O)(=O)c2ccc(C)cc2)cc1`: the inhibition is -0.15%.

`COc1ccc(C2=CN(Cc3ccccc3)C(c3ccc(OC)cc3)CC2=O)cc1` (stereo not drawn): the inhibition was 4.38%.

Take `O=C(Nc1c(Br)cc2c(c1Br)Cc1cc([N+](=O)[O-])ccc1-2)C(Cl)Cl`: the inhibition was 17.5% (active).

As to `COC(=O)C1=C(C(=O)OC)C2C=C(C(C)C)C1C(=O)C2(C)O` (stereo not drawn), the inhibition is -0.26%.

On to `COc1ccc(C)cc1NC(=O)CSc1ccc(Cl)cc1`, for which the inhibition was -1.28%.

`Clc1cccc2c1C1CC2CCN1Cc1ccccc1` (stereo not drawn): the inhibition was -1.15%.

As to `COc1cccc(-c2cc(CNC(=O)[C@@H](Cc3ccccc3)NC(=O)[C@H]3O[C@@H](n4cnc(C(N)=O)n4)[C@H](O)[C@@H]3O)no2)c1`, the inhibition is -2.73%.

Turning to `CCCCCCCCN1C(=O)[C@@H](CC(=O)NCc2ccc(C)o2)C[C@@]2(C(=O)OC)C1=C[C@H](C(C)(C)C)O[C@@H]2C`, the inhibition is 0.05%.

As for `CCCNC(=O)CSc1nc(Cc2ccccc2)nc2ccccc12`, the inhibition is 0.37%.

As for `Cc1cccc(NC(=O)Cc2ccc(Br)cc2)n1`, the inhibition was 1.95%.

One may read the inhibition as the relative decrease from the control value, in per cent.

The record behind these values is PubChem BioAssay AID624416 (The Scripps Research Institute Molecular Screening Center, 2012).
